# Results published in the OligoGym collection.
# Biological target: GHSR
# Experiment: pooled miR-30 sensor sort-seq; sequence = guide strand
# Conditions: shRNA
# Note: reference of the scale not given here.
row,Sequence,sensor-assay potency score (higher = more potent)
1,TTGCTTGTGGTTCTGGTCCCTG,-0.711
2,AAGTCTGAACACTGCCACCCGG,-1.26
3,TAGAAGAGGACAAAGGACACGA,0.735
4,TGGAAAATAAATATCGCCCTAC,-0.395
5,TTTGCAGAGGAGGTCGCCGAAG,-1.38
6,TTGGACATGATGTTGTACAGAA,0.099
7,TAGCGCTCGACGCTCAGCGCTG,-1.17
8,TTGCAGTACTGGCTGATCTGAG,-0.301
9,TTGAACCCCGGCTCTTCGCTGG,-0.129

# Biological target: GINS3
# Experiment: as above
# Conditions: shRNA
row,Sequence,sensor-assay potency score (higher = more potent)
1,TTCTATGCAATAATGTTGCAAA,-0.524
2,TTATAAAAACAACAATTCCATC,-1.34
3,TAGTGCTTGCTTAACCAGGTTC,-0.37
4,TCTTCTTGTAATTCTGAACGAG,-0.383
5,TTATTTAGGAAGGACTTTGATT,-0.522
6,TTTCTTTCTCAACCTGAGGTTG,-0.934
7,TTTATTTAGCACTAAAATCAAA,-1.42
8,TAGTGAAACTGTACATCTGAAG,-1.07
9,TACAAGGTCAACCAGCTCCTAT,-1.16
10,TTTGTGGCTAGTGAAACTGTAC,-0.833
11,TTCTCTTCTTGTAATTCTGAAC,-1.11
12,TTTCTCTTCTTGTAATTCTGAA,-0.125

# Biological target: GIPC2
# Experiment: as above
# Conditions: shRNA
row,Sequence,sensor-assay potency score (higher = more potent)
1,TATGAAATCTTCTAGTCCTAGT,-0.186
2,TAACTTCTTAGCAACATCATAG,-1.26
3,TTAGGTTCTATTAACTTCATAG,-0.883
4,ATACACATGAAATTAAACCAGA,-0.735
5,TTTCTCCTGATGACTTTCCAGC,-1.05
6,TAACTGAGTCAATAACACCACC,-0.972
7,TTAACTTCTTAGCAACATCATA,-1.57
8,TTTATACACATTCACTTCTTTT,-1.24
9,ATATGAAATCTTCTAGTCCTAG,-0.694
10,TTACTTTGTCCTTTCCAGCTTC,-0.236
11,TTAACTGAGTCAATAACACCAC,0.431
12,TAAAAGCATAGCCAACACCATT,-1.62

# Biological target: GIP
# Experiment: as above
# Conditions: shRNA
row,Sequence,sensor-assay potency score (higher = more potent)
1,AAAGTCTTGTTGGTGAATCTTG,-0.684
2,TTGAATCAGCAAGTCCCGCAGC,-0.492
3,TCTTGAATCAGCAAGTCCCGCA,-0.377
4,TTGTCCATGGCAATACTGTAGT,-0.964
5,TAGTCACTGATGAAAGTCCCTT,-0.346
6,TTTGTCTGATCCAGCAAGCAGG,-1.07
7,TTGGTGAATCTTGTCCATGGCA,-0.501
